# Where “and” joins values, the source holds several entries; their conditions need not be identical. Identical values can stand only once. Results filed as inconclusive are left out. Calls of active or inactive are those of the source. Calls follow the shape of the dose curve; as a rule, active = well fitted inhibition curve with a large enough effect in the repeat runs; inconclusive = weak or mixed curves; inactive = no such curve, though single readings can be large or run the other way.
# Target: Cytochrome P450 3A4 (Homo sapiens) (UniProt P08684)
# Assay: Cytochrome P450 Family 3 Subfamily A Member 4 (CYP3A4) small molecule antagonists: luciferase reporter qHTS assay (AID 1671201); also: nearly all actives have a fitted effect of over 50% in size
# Details: P450-Glo CYP3A4 enzyme, luciferin luminescence, 1 h; series mostly up to 115 µM; activity change, negative = inhibition: at the top concentration
# Text: National Center for Advancing Translational Sciences [NCATS]
# U.S. Environmental Protection Agency [EPA]
# National Institutes of Environmental Health Sciences [NIEHS]
# National Toxicology Program [NTP]
# U.S. Food and Drug Administration [FDA]
# Cytochrome P450 (CYP) enzymes are membrane-bound hemeproteins that play a key role in metabolism of drugs and xenobiotics. Evaluation of the effect of chemicals on CYP isozymes is useful to minimize the adverse drug reactions and toxicities in drug development process. Tox21 chemicals were tested for their effect on CYP enzyme activities by using P450-Glo (TM) screening systems (Promega Corporation, Madison, WI). These systems provide a luminescent method containing proluciferin substrates and are converted to luciferin products by CYP isozymes. The luciferin products formed are detected with a luciferin detection reagent, and the amount of light produced is proportional to CYP activity. P450-Glo (TM) CYP3A4 screening system (Catalog. No. V9910) was used to detect the compounds that interfere in CYP3A4 activity. The positive control compound used for CYP3A4 assay is ketoconazole (Sigma-Aldrich, St. Louis, MO).
# Tox21 Assay Protocol Summary:
# Two ul of enzyme-substrate mix was dispensed into medium binding white/solid 1536-well plates (Greiner Bio-One North America Inc., Monroe, NC) using a BioRaptr Flying Reagent Dispenser (FRD, Beckman Coulter, Brea, CA). Compounds dissolved in DMSO and positive control (ketoconazole) were transferred to the assay plates at 23 nl using a Pintool station (Wako, San Diego, CA). The assay plates were incubated at room temperature for 10 min. Then 2 ul of NADPH regeneration solution was added to each well of the assay plates using an FRD and incubated at room temperature for 1 h. The reaction was stopped by adding 4 ul of detection reagent using an FRD and after 20 min incubation at room temperature the luminescence signal was measured using a ViewLux plate reader (Perkin Elmer, Shelton, CT). Data were expressed as relative luminescence units.
# % is scaled to controls: 0 for no effect and ±100 for the full control effect; potency is read from the fitted curve at half-maximal effect.
# Sequence of Cytochrome P450 3A4 (Homo sapiens) (P08684 whole entry, looked up): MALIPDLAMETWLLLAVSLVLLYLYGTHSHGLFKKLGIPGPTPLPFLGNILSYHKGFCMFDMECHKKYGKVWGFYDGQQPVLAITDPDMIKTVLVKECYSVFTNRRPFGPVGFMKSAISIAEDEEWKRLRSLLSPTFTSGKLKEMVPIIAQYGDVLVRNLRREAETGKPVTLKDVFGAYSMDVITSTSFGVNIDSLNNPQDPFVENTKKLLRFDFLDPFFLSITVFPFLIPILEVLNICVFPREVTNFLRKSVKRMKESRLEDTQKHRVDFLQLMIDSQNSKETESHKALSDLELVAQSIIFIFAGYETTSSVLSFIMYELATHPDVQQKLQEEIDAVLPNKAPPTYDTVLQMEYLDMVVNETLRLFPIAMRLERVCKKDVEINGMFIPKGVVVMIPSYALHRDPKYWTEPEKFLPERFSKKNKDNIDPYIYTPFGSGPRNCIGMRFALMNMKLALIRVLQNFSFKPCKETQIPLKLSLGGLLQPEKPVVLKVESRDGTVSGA
SMILES,"activity change, negative = inhibition",Potency
CN1CCN(c2cc3c(cc2F)c(=O)c(C(=O)O)cn3-c2ccc(F)cc2)CC1,11.3% [at 52.9 µM] (inactive),–
CC1=CC(C)C(C=O)CC1 (stereo not given),6.42% (inactive),–
COC(=O)[C@@H](N)Cc1ccc(O)c(O)c1,-19.1% [at 52.9 µM] (inactive),–
Nc1c2c(nc3ccccc13)CCCC2O (stereo not given),-13.9% [at 52.9 µM] (inactive),–
CC(C)(O)C#CC(C)(C)O,0.536% (inactive),–
CN1N=C(C(N)=O)CCC1=O,0.477% [at 52.9 µM] (inactive),–
C=COCC1CCC(CO)CC1 (stereo not given),-15.9% (inactive),–
O=C(O)COc1nn(Cc2ccccc2)c2ccccc12,9.41% [at 52.9 µM] (inactive),–
CCn1ccnc1CC1COc2ccccc2O1 (stereo not given),1.52% [at 52.9 µM] (inactive),–
O=S(O)CO,2.22% (inactive),–
C/C=C(\C)C#N,2.66% (inactive),–
CCOC(C)(C)C,-0.783% (inactive),–
N[C@@H](C(=O)N[C@@H]1C(=O)N2C(C(=O)O)=C(Cl)CS[C@H]12)c1ccccc1,-15.7% [at 10.5 µM] (inactive),–
NC(=O)c1ccc(N)cc1,1.61% (inactive),–
Cc1ccc(=O)n(-c2ccccc2)c1,10.6% [at 52.9 µM] (inactive),–
CCCCC/C=C\CCC=O,-13.7% (inactive),–
COC(=O)NN,1.67% (inactive),–
CC(=O)OCC(CCn1cnc2cnc(N)nc21)COC(C)=O,-2.17% [at 52.9 µM] (inactive),–
O=C1CCCCCCCCCCCN1,–,3.55 µM (active) and 7.96 µM (active)
O=C(O)CCCl,0.923% (inactive),–

SMILES,"activity change, negative = inhibition",Potency
CC(=O)N(CC(O)CO)c1c(I)c(C(=O)NCCO)c(I)c(C(=O)NCC(O)CO)c1I (stereo not given),6.98% [at 52.9 µM] (inactive),–
NC(=O)COCCN1CCN(C(c2ccccc2)c2ccc(Cl)cc2)CC1 (stereo not given),-1.12% [at 52.9 µM] (inactive),–
CCCCCCCCS(=O)(=O)Cl,52.9% (inactive),–
C=CCS(=O)(=O)O,9.09% (inactive),–
O=C1CCCN1C1CCCCC1,6.68% (inactive),–
CCCc1cc(C(N)=S)ccn1,-25.5% [at 52.9 µM] (inactive),–
CCOC(=O)c1cccc(N)c1,-28.4% [at 52.9 µM] (inactive),–
N=C(N)c1ccc(OCCCOc2ccc(C(=N)N)cc2)cc1,15.5% [at 52.9 µM] (inactive),–
COC(=O)c1c(Cl)c(Cl)c(C(=O)OC)c(Cl)c1Cl,–,inactive
CN1CCC(=C2c3ccccc3CC(=O)c3sccc32)CC1,29.2% [at 52.9 µM] (inactive),–
NCCCNCCSP(=O)(O)O,5.88% [at 10.5 µM] (inactive),–
CC(C(=O)O)c1ccc(CC2CCCC2=O)cc1 (stereo not given),3.65% [at 52.9 µM] (inactive),–
CCOC(=O)c1ccc(C)cc1,4.65% (inactive),–
CC/C=C\CC/C=C/C(OCC)OCC,–,31.7 µM (active)
Oc1ccc(C2CNCCc3c2cc(O)c(O)c3Cl)cc1 (stereo not given),7.23% [at 52.9 µM] (inactive),–
COC(=O)c1cc(C(=O)OC)cc(S(=O)(=O)O)c1,17% (inactive),–
CC(C[N+](C)(C)C)OC(N)=O (stereo not given),9.31% [at 52.9 µM] (inactive),–
NS(=O)(=O)c1ccccc1Cl,11.2% (inactive),–
Cn1c(N)c(N=O)c(=O)n(C)c1=O,-21.6% (inactive),–
C[C@](N)(Cc1ccc(O)cc1)C(=O)O,-20.3% [at 10.5 µM] (inactive),–

# Source: PubChem BioAssay (Tox21)
